# According to PubChem BioAssay (NCATS):
# Values without a mark were called inactive. The source made the active and inactive calls. Calls follow the shape of the dose curve; as a rule, active = well fitted curve in the direction sought with a large enough effect; inactive = no such curve, though single readings can be large or run the other way.
# Target: Alpha-galactosidase A (Homo sapiens) (UniProt P06280)
# Experiment: Counterscreen for Glucocerebrosidase Inhibitors: qHTS Assay for Human alpha-Galactosidase at pH 4.5 (AID 992); also: 0% is about no effect
# Conditions: purified enzyme, fluorogenic substrate; series mostly up to 76.9 µM; activity change, negative = inhibition: at the top concentration
# From the text: NIH Chemical Genomics Center [NCGC]
# NIH Molecular Libraries Screening Centers Network [MLSCN]
# PI Name: Zheng, Wei [NIH]
# Alpha-galactosidase is a homodimeric glycoprotein that hydrolyzes the terminal alpha-galactosyl moieties from glycolipids and glycoproteins. Deficiency of this enzyme results in Fabry Disease with progressive accumulation of globotriaosylceramide and other glycosphingolipids in vascular endothelial cells that causes renal failure, myocardial infarction and stroke, and premature death in patients. It has reported that the improper folding and trafficking of alpha-galactosidase resulted from the genetic mutations may account for a significant numbers of Fabry patients. […] We optimized this alpha-galactosidase assay in 1536-well plate format for identifying the novel small molecule inhibitors with the structures other than the sugar analogs in order to develop the new pharmacological chaperones.
# NCGC Assay Protocol Summary:
# This is a fluorogenic enzyme assay with 4-Methylumbelliferyl alpha-D-galactopyranoside as the substrate and human […] as the enzyme preparation. Upon the hydrolysis of this fluorogenic substrate, the resulting product, […]. 4-Methyllumbelliferone, can be excited at 365 nm and emits at 440 nm which can be detected by a standard fluorescence plate reader. Data were normalized to the controls for basal activity (without enzyme) and 100% activity (with enzyme). In the AC50 values were determined from concentration-response data modeled with the standard Hill equation.
# Assay buffer: 50 mM citric acid, 0.005% Tween-20, pH 4.5. (pH 4.5 is an optimal condition for this enzyme assay)
# 1536-well assay protocol for the human alpha-galactosidase:
# (1) Add 2 ul/well of enzyme (2 nM final)
# (2) Add 23 nL compounds in DMSO solution. The final titration was 0.7 nM to 77 uM.
# (3) Add 1 ul of substrate (80 uM final)
# (4) Incubate at room temperature for 20 min.
# (5) Add 2 ul stop solution (1M NaOH and 1M Glycine mixture, pH 10)
# (6) Detect the assay plate in a ViewLux plate reader (PerkinElmer) with Ex=365 nm and Em=440nm.
# Keywords: Alpha-galactosidase, Fabry Disease, pharmacological chaperone, chaperone therapy, high throughput screening, alpha-galactosidase inhibitor, MLSMR, MLSCN, NIH Roadmap, qHTS and NCGC
# Chain of Alpha-galactosidase A (Homo sapiens) (P06280 whole entry, looked up): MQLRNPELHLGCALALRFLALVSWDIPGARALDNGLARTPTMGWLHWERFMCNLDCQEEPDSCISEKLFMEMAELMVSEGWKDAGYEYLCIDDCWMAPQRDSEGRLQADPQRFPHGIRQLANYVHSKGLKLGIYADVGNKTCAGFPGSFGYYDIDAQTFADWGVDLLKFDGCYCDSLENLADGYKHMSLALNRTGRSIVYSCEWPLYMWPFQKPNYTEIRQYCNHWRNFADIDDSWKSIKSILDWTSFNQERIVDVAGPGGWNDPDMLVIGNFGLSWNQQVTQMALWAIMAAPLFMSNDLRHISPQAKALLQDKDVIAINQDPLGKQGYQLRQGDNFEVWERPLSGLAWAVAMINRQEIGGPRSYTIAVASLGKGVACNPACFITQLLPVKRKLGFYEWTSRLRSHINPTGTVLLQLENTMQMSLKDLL
Compound,"activity change, negative = inhibition",outcome
CC(=O)OCC(=O)[C@@]1(O)CC[C@H]2[C@@H]3CCC4=CC(=O)CC[C@]4(C)[C@H]3C(=O)C[C@@]21C,-0.36%,
OCCN1CCN(CCCN2c3ccccc3Sc3ccc(Cl)cc32)CC1,-3.03%,
CCN(CC)CCNC(=O)c1cc(Cl)c(N)cc1OC,-0.943%,
OCc1cc(C(O)CNCCCCCCOCCCCc2ccccc2)ccc1O (stereo unspecified),-1.48%,
N=c1c[n+](N2CCOCC2)[n-]o1,-0.256%,
CC1=C(CC(=O)O)c2cc(F)ccc2/C1=C\c1ccc(S(C)(=O)=O)cc1,-1.34%,
CCCn1cnc2c1c(=O)n(CCCCC(C)=O)c(=O)n2C,-3.38%,
CC(C)NC[C@H](O)c1ccc(O)c(O)c1,,inactive
CN(C)CCCN1c2ccccc2Sc2ccc(Cl)cc21,-8.41%,
Nc1cc(=O)[nH]c(N)n1,-0.878%,
C[C@]12CC[C@@H]3c4ccc(O)cc4CC[C@H]3[C@@H]1CCC2=O,-1.88%,
CCN(CC)CCOC(=O)C1(C2CCCCC2)CCCCC1,-4.73%,
C[C@]12C[C@H](O)[C@H]3[C@@H](CCC4=CC(=O)CC[C@@]43C)[C@@H]1CC[C@@H]2C(=O)CO,1.15%,
CC(C)C(=O)c1c(C(C)C)nn2ccccc12,-0.196%,
CNCCCC1c2ccccc2C=Cc2ccccc21,-3.73%,
Cc1cc(N)c2ccccc2[n+]1CCCCCCCCCC[n+]1c(C)cc(N)c2ccccc21,3.22%,
C#CCN(C)Cc1ccccc1,-1.39%,
COC(=O)C1=C(C)NC(C)=C(C(=O)OC)C1c1ccccc1[N+](=O)[O-],-7.38%,
NC(=O)c1ncn([C@@H]2O[C@H](CO)[C@@H](O)[C@H]2O)n1,4.6%,
NC1CCN(c2cccc(Cl)n2)CC1,-0.815%,
COc1ccc(Cl)cc1C(=O)NCCc1ccc(S(=O)(=O)NC(=O)NC2CCCCC2)cc1,4.61%,
CN(C)CCC=C1c2ccccc2CCc2ccccc21,-5.26%,
CCCCCCCCCCCCCCCC(=O)NCCO,3.04%,
NC(N)=NCCC[C@H](N)C(=O)O,-0.767%,
CN(C)CCCN1c2ccccc2CCc2ccccc21,-6.68%,
C=Cc1c(C)c2cc3[nH]c(cc4nc(cc5nc(cc1[nH]2)C(C)=C5CCC(=O)O)C(CCC(=O)O)=C4C)c(C)c3C=C,-3.19%,
